# The sample as a whole holds a higher share of hits than the screen did.
# 12-LOX inh: Primary qHTS assay for inhibitors of human arachidonate 12S-lipoxygenase (ALOX12): Round 2 | Polyunsaturated fatty acid lipoxygenase ALOX12 (Homo sapiens), P18054 | purified 12hLO, xylenol orange hydroperoxide absorbance | Potency, µM (highest dose often 108 µM), without a hit: at the highest dose activity change, negative = inhibition, most hits filed as inhibitors | actives 1.1% (n = 580,000) | AID 1671190, 2021; also: potency is read from the fitted curve at half-maximal effect
# Target sequence (P18054 whole entry, looked up): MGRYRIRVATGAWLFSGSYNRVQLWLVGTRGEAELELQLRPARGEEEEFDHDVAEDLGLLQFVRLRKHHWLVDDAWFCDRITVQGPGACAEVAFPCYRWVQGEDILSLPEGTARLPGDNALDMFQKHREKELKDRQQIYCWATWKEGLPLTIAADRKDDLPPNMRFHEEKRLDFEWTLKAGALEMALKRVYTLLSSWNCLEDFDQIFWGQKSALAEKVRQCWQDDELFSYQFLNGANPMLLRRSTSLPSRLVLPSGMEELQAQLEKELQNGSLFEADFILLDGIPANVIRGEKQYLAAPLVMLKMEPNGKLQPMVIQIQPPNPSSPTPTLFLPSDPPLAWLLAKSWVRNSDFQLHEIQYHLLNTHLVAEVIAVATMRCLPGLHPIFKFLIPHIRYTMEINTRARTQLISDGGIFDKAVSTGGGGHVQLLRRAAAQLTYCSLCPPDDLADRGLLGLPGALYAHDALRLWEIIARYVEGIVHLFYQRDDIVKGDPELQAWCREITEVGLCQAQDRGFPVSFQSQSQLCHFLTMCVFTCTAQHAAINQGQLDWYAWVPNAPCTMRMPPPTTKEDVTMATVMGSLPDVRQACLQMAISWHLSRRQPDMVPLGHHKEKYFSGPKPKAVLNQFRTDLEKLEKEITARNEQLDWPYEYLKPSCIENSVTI
#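 Purified human 12hLO (150 nM final) in 25 mM Hepes, 0.01% Triton X-100, pH 7.0 was preincubated 15 min at room temperature with compound. Then 40 uM arachidonic acid was added, 30 min. Hydroperoxide was read by Fe-XO absorbance ratio 573/405 nm.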
# DT40 TDP1 no CPT: qHTS for Inhibitors of human tyrosyl-DNA phosphodiesterase 1 (TDP1): qHTS in cells in absence of CPT. DT40 Tdp1-/- hTDP1 cells, no CPT, ATP luminescence, 48 h. actives 15% (n = 420,000). Potency, µM (top dose mostly 46.2 µM), inactives show at the highest dose activity change, negative = growth inhibition, hits mostly inhibitors; also: potency is read from the fitted curve at half-maximal effect; nearly all actives have a fitted effect of over 55% in size
#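 Readout: luminescence from CellTiter-Glo after 30 min in the dark at RT. Cells: DT40 Tdp1-/- with stable hTDP1, 400/well. Exposure: compounds alone, ≥48 hr, 37 °C.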
# HT1080 IDH1KD tx: qHTS for induction of synthetic lethality in tumor cells producing 2HG: qHTS for the HT-1080-IDH1KD cell line. HT-1080 IDH1 knockdown viability, ATP luminescence, 48 h. Potency, µM (series often up to 46.1 µM), for the others: at the top dose activity, negative = toxicity, most hits filed as cytotoxic. actives 2% (n = 360,000);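 also: potency is read from the fitted curve at half-maximal effect; 0% = DMSO wells and -100% = cell-free medium wells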
#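 CellTiter-Glo luminescence after 48 h compound exposure at 37 degrees C of IDH1-knockdown HT-1080 cells in 5% FBS RPMI. %Activity scaled between DMSO wells and cell-free media wells, with curves fitted and assigned curve classes.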
# IL1B secr inh: qHTS for Inhibitors of Inflammasome Signaling: IL-1-beta AlphaLISA Primary Screen; THP-1 LPS/ATP IL-1B secretion, AlphaLISA, 16 h; active compounds read low; activity change, % at 57.5 µM; actives 4.7% (n = 360,000); AID 743279, 2014; in the data active = activity change below about -50%; inconclusive = mostly about -30% to -49%
#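 THP-1 cells pretreated 1 hr with compounds (up to 57.5 uM final), then stimulated with LPS (250 ng/mL final) plus ATP (1.25 mM final); secreted IL-1B measured by AlphaLISA after 16 hr, decreased signal indicating inhibition.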
# DT40 TDP1 CPT: qHTS for Inhibitors of human tyrosyl-DNA phosphodiesterase 1 (TDP1): qHTS in cells in presence of CPT. chicken DT40 Tdp1-/-;hTDP1 cells + 20 nM CPT, ATP luminescence, 48 h. Potency, µM (titrated, usually from 46.2 µM), for the others: top-dose activity change, negative = growth inhibition, hits mostly inhibitors. actives 12% (n = 420,000). AID 686979, 2013; also: potency is read from the fitted curve at half-maximal effect; nearly all actives have a fitted effect of over 55% in size
#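 Chicken DT40 Tdp1-/- cells complemented with human TDP1, 400 cells/well, exposed to compounds plus 20 nM camptothecin for at least 48 h at 37 C; viability read as ATP content by CellTiter-Glo luminescence.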
# HT1080-NT tox: qHTS for induction of synthetic lethality in tumor cells producing 2HG: qHTS for the HT-1080-NT fibrosarcoma cell line. HT-1080-NT fibrosarcoma viability, CellTiter-Glo ATP luminescence, 48 h. Potency, µM (top dose mostly 46.1 µM), for inactives: at the highest dose activity, negative = less viability, usual class: cytotoxic. actives 1.6% (n = 360,000). AID 686970, 2013;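 also: NT is the 2HG producing partner of a matched IDH1 knockdown line; potency is read from the fitted curve at half-maximal effect; 0% = DMSO-treated cells and -100% = media-only wells without cells; nearly all actives have a fitted effect of over 55% in size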
#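 HT-1080-NT; 750 cells/well; 5% FBS RPMI; 48 h compound, 37 degrees C; CellTiter-Glo luminescence; curve fitting and curve-class assignment.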
# An asterisk follows results filed as active; ? = inconclusive; . = not tested or not shown; [ ] = another dose, or the depositor's remark. Unless noted, calls follow the shape of the dose curve; as a rule, active = well fitted curve in the direction sought with a large enough effect; inconclusive = small, poorly fitted or top-dose-only effect, or another doubt; inactive = no such curve, though single readings can be large; an effect the other way counts as inactive or inconclusive. Unless noted, % is scaled to controls: 0 for no effect and ±100 for the full control effect.
SMILES,12-LOX inh,DT40 TDP1 no CPT,HT1080 IDH1KD tx,IL1B secr inh,DT40 TDP1 CPT,HT1080-NT tox
O=C(c1ccccc1)N(C(=O)c1ccccc1)c1ccccc1,-13.0%,?,-23.2%,-2.7,-20.4%,-26.3%
O=C(CNC(=O)c1ccccc1Br)N/N=C/c1ccccc1O,?,23.1µM*,?,132.3,?,?
Cc1ccc(C(=O)/C=C/c2ccc(-c3ccccc3Br)o2)cc1,1.12µM*,.,.,.,.,.
CC(=O)Nc1ccc(CC(=O)NCCC(c2ccccc2)c2ccccc2)cc1,39.8%,18.4µM*,32.6µM*,1.1,16.4µM*,25.9µM*
CCCCOc1ccc(S(=O)(=O)Nc2ccc(-c3ccc(N4CCCCCC4)nn3)cc2)cc1,-25.5%,?,.,.,13µM*,.
CCn1c2ccccc2c2cc(NC(=O)CSc3nnc(-c4cccc(F)c4)o3)ccc21,76.4%,14.6µM*,?,-6.2,16.4µM*,13µM*
O=C(O)c1cc(S(=O)(=O)Nc2ccccc2C(=O)NC2CC2)ccc1F,-2.2%,.,.,.,.,.
CCN(C(=O)c1cccc(NC(=O)c2ccccc2)c1)C1CCCCC1,-0.3%,?,-0.6%,-29.0,14.6µM*,0.0%
CN(CC1(CO)CC1)c1nccc(CCC(F)(F)F)n1,39.6%,.,.,.,.,.
O=C(NCc1coc(-c2cccs2)n1)c1cccc(I)c1,-27.5%,.,.,.,.,.
CN(C)c1ccc(N=C/C=C2/N(C)c3ccccc3C2(C)C)cc1,?,5.17µM*,-10.3%,-63.9*,7.31µM*,-20.7%
CCN1C(=O)[C@H]2[C@@H](c3ccc(-c4ccc(F)cc4)c(OC)c3)N[C@@](C)(C(=O)OC)[C@H]2C1=O,11.2µM*,?,4.9%,-15.9,13µM*,-6.6%
COc1ccc(Nc2ncnc3c2cnn3Cc2ccccc2)cc1,?,?,-18.3%,-54.5*,?,?
CCN(CC)CCNS(=O)(=O)c1ccc(OC)c(Br)c1,3.55µM*,-7.4%,12.3%,0.1,4.4%,9.8%
COC(=O)C(C)OC(=O)c1cc(C(C)C)nc2ccccc12 (stereo not given),-9.7%,.,.,.,.,.
Cc1ccccc1/C=N/O,7.9%,.,.,.,.,.
O=C(OCc1ccccc1)/C(=C/c1cccc([N+](=O)[O-])c1)NC(=O)c1ccco1,-4.3%,-20.3%,-13.2%,-50.3*,?,-6.6%
CN(C)c1ccc(C(CNC(=O)c2ccc(C(C)(C)C)cc2)N2CCCC2)cc1 (stereo not given),8.2%,7.31µM*,.,.,13µM*,.
CCc1ccc(CNC(=O)c2ccc(CS(=O)(=O)Cc3ccccc3C)o2)cc1,-16.1%,20.6µM*,.,.,20.6µM*,.
CC(=O)N1CCc2c(sc3c2c(=O)n(-c2ccc(C)cc2)c(=O)n3CC(=O)Nc2ccccc2)C1,-13.7%,16.4µM*,.,.,?,.
Cc1ccc(N=C2NN=C(c3ccc4c(c3)CC(C)N4S(C)(=O)=O)CS2)c(C)c1 (stereo not given),-9.7%,.,.,.,.,.
O=C1c2ccccc2NC2CCCCC12 (stereo not given),-0.8%[57.4 µM],23.1µM*,0.0%,15.8,?,0.0%
c1ccc(Oc2ncnc3scc(-c4ccccc4)c23)cc1,6.3%,.,.,.,.,.
O=C(NCc1csc(-c2cnccn2)n1)C1CNCCO1 (stereo not given),0.8%,.,.,.,.,.
CCn1c(=O)cc(OCC(=O)N2CCN(c3ccc(OC)cc3)CC2)c2ccccc21,-7.1%,-91.5%,.,.,20.6µM*,.
SMILES,12-LOX inh,DT40 TDP1 no CPT,HT1080 IDH1KD tx,IL1B secr inh,DT40 TDP1 CPT,HT1080-NT tox
CCCc1cc(-c2nc(N)ncc2-c2ccc3c(c2)OCCCO3)c(O)cc1OC,-4.6%,25.9µM*,?,?,?,-25.4%
CCCCOc1ccc(C(=O)OC2CC(C)N(C)CC2C)cc1 (stereo not given),-9.9%,16.4µM*,?,-53.6*,?,?
CC1=CC(C)(C)Nc2ccc(OC(=O)C(Sc3ccccc3)c3ccccc3)cc21 (stereo not given),-20.1%,.,.,.,.,.
COc1ccc(-c2noc(CN(C(=O)c3c(-c4ccccc4Cl)noc3C)C(C)C)n2)cc1,10.4%,23.1µM*,-11.7%,-5.4,16.4µM*,0.2%
COC(=O)c1ccc2c(c1)N(CC(=O)Nc1ccc(C)cc1Cl)C(=O)c1ccccc1S2,-18.2%,.,.,.,.,.
CCCCCC(=O)Nc1nc2ccccc2[nH]1,0.0%,8.2µM*,?,12.8,9.2µM*,?
O=C(NCCc1ccccc1)[C@H]1CN(Cc2ccccc2)C[C@H]1C(=O)O,14.8%,.,.,.,.,.
COc1ccc(-c2cc(C(=O)NCCN3CCOCC3)c3ccccc3n2)cc1OC,-29.1%,?,11.6%,0.0,7.6%,-4.0%
COc1ccc2c(c1)c(CCNNC(=O)C(C)(C)C)c(C)n2C(=O)c1ccc(Cl)cc1,1.7%,16.4µM*,-7.2%,?,23.1µM*,6.6%
c1ccc(Oc2ccc(Nc3cnc4ccc(N5CCOCC5)nn34)cc2)cc1,2.6%[176 µM],.,.,.,.,.
COc1ccc(-c2cc(C(=O)N3CCCCC3)c3ccccc3n2)cc1,7.6%,?,-1.2%,-25.5,16.4µM*,-6.8%
CCN(CC)S(=O)(=O)c1ccc2c(c1)N(CC(=O)N1CCN(c3cccc(OC)c3)CC1)C(=O)CO2,-4.5%,?,.,.,20.6µM*,.
CCCCCN1C(C(=O)c2ccccc2)=C(NC(=O)c2ccc(OC)cc2)c2ccccc2S1(=O)=O,-15.8%,23.1µM*,.,.,?,.
COc1ccc(-c2nnc3n2CCN(C(=O)Cc2cccc(Cl)c2)C3)cc1,48.9%,.,.,.,.,.
Cc1nc2ccccc2n1CC(O)COc1ccccc1Cl (stereo not given),11.2%,9.2µM*,-12.2%,-8.4,18.4µM*,-12.8%
COCCN1CCN(C(=O)c2cnn(-c3nccc(-c4ccco4)n3)c2C2CC2)CC1,7.2%,-3.8%,.,.,-0.4%,.
CC(C)(C)c1nc(COc2ccccc2C#N)cs1,-7.8%,.,.,.,.,.
